Test [1] concerns the target Lysosomal acid glucosylceramidase (Homo sapiens) (UniProt P04062). Nature of the test: Glucocerebrosidase-p2 (AID 348; in the data active means potency below about 10 µM; further: potency means the concentration at half of the fitted maximal effect). The settings on record: purified GBA, blue fluorogenic substrate, 40 min. The method in brief: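 Normal human glucocerebrosidase (0.2 nM) with blue fluorogenic substrate (80 uM final) in citrate/phosphate pH 5.9 with 10mM sodium taurocholate, 0.01% tween-20; 40 min RT, NaOH/glycine stop; fluorescence Ex 365/Em 440; AC50 from a titration from 0.6 nM upwards.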

Test [2] can be described thus: AP1 Signaling Pathway (AID 357; active means well fitted curve in either direction with a large enough effect, not every such curve was filed as active;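 further: ME-180 reporter cells stimulated with EGF at its EC50 level; on the % scale 0 is the no-effect control and ±100 the full control effect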). The settings on record: ME-180 AP-1-bla reporter, EGF-induced, beta-lactamase ratio, 5 h; at 7.69 µM (top of the series) unless noted. The method in brief:
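Cells are seeded overnight, exposed to compound titrations and an EC50 level of EGF for 5 hours at 37 °C, then loaded with CCF4 dye for 2.5 hours. Beta-lactamase activity under the AP-1 element is read as a blue/green ratio.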

Test [3] has as its target Cytochrome P450 1A2 (Homo sapiens) (UniProt P05177). The test is described as follows: p450-cyp1a2 (AID 410; calls by dose curve; further: potency means the concentration at half of the fitted maximal effect). The method in brief:
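O-Demethylation of luciferin 6' methyl ether by human CYP1A2 is monitored as luciferase luminescence. Substrate sits at Km (100uM); enzyme is 20nM. Values are scaled to 57 uM furafylline as maximal inhibition.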

The nature of test [4]: NFAT Signaling Pathway (AID 444; active means well fitted curve in either direction with a large enough effect, not every such curve was filed as active;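 further: carbachol stimulus at about its EC50 of 1 µM final; on the % scale 0 is the no-effect control and ±100 the full control effect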). Conditions: Jurkat NFAT-bla M1, carbachol, beta-lactamase ratio, 5 h; at 7.69 µM (top of the series) unless noted. Put shortly: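 Jurkat cells with NFAT-driven β-lactamase reporter and co-expressed M1 receptor, stimulated with carbachol (final 1 uM, ~EC50), compound titration, 5 h at 37 °C. CCF4 loaded 1 h at RT; 460/530 nm ratio gave %activity and AC50.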

Test [5] can be described thus: Stat Signaling Pathway (AID 446; active means well fitted curve in either direction with a large enough effect, not every such curve was filed as active;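 further: ME-180 cervical cancer cells given 40 pM IL-6 alongside compound; SIE-controlled beta-lactamase reporter measured as 460/530 nm FRET emission ratio; on the % scale 0 is the no-effect control and ±100 the full control effect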). The settings on record: ME-180 (cervical carcinoma) SIE beta-lactamase reporter, IL-6 stimulated, 5 h; at 7.69 µM (top of the series) unless noted. Put shortly:
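Overnight-plated ME-180 cells bearing a STAT Inducible Element beta-lactamase reporter; 5 h co-exposure to compound and 40 pM IL-6; values normalized to 300 pM IL-6 and 125 nM JAK inhibitor controls.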

In test [6] the target is Glucocorticoid receptor (Homo sapiens) (UniProt P04150). The test is described as follows: GR-GFP Redistribution (AID 450;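 active means compounds whose dose series gives a full or clear partial fitted curve of increased nuclear translocation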; further: potency means the concentration at half of the fitted maximal effect). The settings on record: U2OS GR-GFP nuclear translocation, laser cytometry, 2 h.
For test [7] the target is unchanged. Nature of the test: GR-EFC Redistribution (AID 451; calls by dose curve; further: potency means the concentration at half of the fitted maximal effect). The settings on record: CHO-K1 GR-EFC translocation, beta-gal luminescence, 2 h. Put shortly: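 CHO-K1 cells expressing nuclear EA and GR-ED fragments of b-gal; compounds titrated up to 46 uM final, 2 h at 37 C. GR nuclear translocation read as complemented b-gal luminescence after 1 h RT detection.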
For test [8], the target named is Mitogen-activated protein kinase 10 (Mus musculus) (UniProt Q61831). Nature of the test: JNK3 AlphaScreen Assay (AID 530; active means well fitted curve in either direction with a large enough effect, not every such curve was filed as active;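 further: kinase came from lysate of stimulated human HepG2 cells; signal reports phosphorylation of biotinylated GST-cJun 1-79 at Ser73 with 10 µM ATP; on the % scale 0 is the no-effect control and ±100 the full control effect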). The method in brief:
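Activity was read by AlphaScreen after JNK3-containing HepG2 lysate (cytokine pre-activated) phosphorylated biotinylated GST-cJun with 10 uM ATP at room temperature. Phospho-Ser73 cJun antibody with Protein-A acceptor beads provided detection.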

Test [9] concerns the target 3',5'-cyclic-AMP phosphodiesterase 4B (Homo sapiens) (UniProt Q07343). Nature of the test: qHTS Assay for Inhibitors of PDE-IV (AID 607; active means well fitted activation curve with a large enough effect in the main read-out, with a control signal flat, not every such curve was filed as active; further: % of control where 0% means no effect). Put shortly: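 Live HEK293 cells with a modified cyclic nucleotide-gated (CNG) channel report intracellular cAMP via membrane-potential dye fluorescence (ex 535/em 590 nm). Endogenous PDE-IV was targeted. Compounds were tested at up to 22.9 uM final; RO 20-1724 100 uM served as control.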

Test [10] has as its target Cytochrome P450 3A4 (Homo sapiens) (UniProt P08684). The test is described as follows: qHTS Assay for Activators of Cytochrome P450 3A4 (AID 885). Further: nearly all actives have a fitted effect of over 65% in size. The method in brief:
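Using 20nM recombinant human CYP3A4 in potassium phosphate (200mM), substrate Luciferin-PPXE at 25uM, luminescent luciferin detection followed a 60-min RT NADPH reaction; data scaled to 57 uM ketoconazole.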

Test [11] addresses Ubiquitin carboxyl-terminal hydrolase 1 (Homo sapiens) (UniProt O94782). The test is described as follows: Inhibitors of USP1/UAF1: Pilot qHTS (AID 504865).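 Further: rhodamine fluorescence freed from ubiquitin-rhodamine substrate followed over time; top concentration of the series differs between compounds; on the % scale 0 is the no-effect control and ±100 the full control effect; nearly all actives have a fitted effect of over 35% in size.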 The method in brief: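 Enzyme-free wells gave the negative control, while test wells held 1nM USP1/UAF1 preincubated with compound for 15 min at room temperature. Ub-Rho at 150nM final started the reaction, and fluorescence at 480/540 nm was recorded kinetically.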

Test [12] can be described thus: Primary qHTS for small molecule stabilizers of the endoplasmic reticulum resident proteome: Secreted ER Calcium Modulated Protein (SERCaMP) assay (AID 1508630). Further: on the % scale 0 is the no-effect control and ±100 the full control effect. Put shortly: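 The SH-SY5Y reporter protocol was run at 3 concentrations up to 38.3 uM (primary) or 11 concentrations (follow-up): 16 h compound, 100 nM thapsigargin for 4 h, then extracellular luciferase luminescence.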

Test [13] concerns the target Rap guanine nucleotide exchange factor 3 (Homo sapiens) (UniProt O95398). Nature of the test: Confirmatory qHTS for antagonist of cAMP-regulated guanine nucleotide exchange factor 3 (EPAC1) (AID 1645880).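 Further: plate controls were DMSO only for no effect and full effect of the ATA control for full effect; nearly all actives have a fitted effect of over 55% in size.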 The method in brief: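 Released BODIPY-GDP fluoresces less than Rap1-bound BODIPY-GDP; the signal is followed at 480/540 nm at 5-min intervals over 30 min, after 5 min at room temperature. Reactions contain 100 nM EPAC1, 250 nM RAP1B-BODIPY-GDP and 50 uM GDP; results are normalized to ATA and DMSO.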

Test [14] has the same target. Nature of the test: Confirmatory qHTS for agonist of cAMP-regulated guanine nucleotide exchange factor 3 (EPAC1) (AID 1645881).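 Further: EPAC1 catalysed release of BODIPY-GDP from Rap1B seen as fluorescence loss; nearly all actives have a fitted effect of over 75% in size.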
Test [15] concerns the target Rap guanine nucleotide exchange factor 4 (Homo sapiens) (UniProt Q8WZA2). The test is described as follows: Confirmatory qHTS for agonist of cAMP-regulated guanine nucleotide exchange factor 4 (EPAC2) (AID 1645884).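 Further: nucleotide exchange releases bodipy-GDP from Rap1 and this lowers its fluorescence; nearly all actives have a fitted effect of over 65% in size.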 Further: potency means the concentration at half of the fitted maximal effect.
For test [16] the target is unchanged. Nature of the test: Confirmatory qHTS for antagonist of cAMP-regulated guanine nucleotide exchange factor 4 (EPAC2) (AID 1645885). Further: on the % scale 0 is the no-effect control and ±100 the full control effect; nearly all actives have a fitted effect of over 25% in size.

Unmarked numbers belong to inactive results. Results filed as inconclusive are left out. Active and inactive are the calls of the source. Unless noted, the call rests on the fitted dose curve; in most records, active means well fitted curve in the direction sought with a large enough effect; inconclusive means small, poorly fitted or top-dose-only effect, or another doubt; inactive means no such curve, though single readings can be large; an effect the other way counts as inactive or inconclusive.

Chain of Rap guanine nucleotide exchange factor 3 (Homo sapiens) (O95398 whole entry, looked up): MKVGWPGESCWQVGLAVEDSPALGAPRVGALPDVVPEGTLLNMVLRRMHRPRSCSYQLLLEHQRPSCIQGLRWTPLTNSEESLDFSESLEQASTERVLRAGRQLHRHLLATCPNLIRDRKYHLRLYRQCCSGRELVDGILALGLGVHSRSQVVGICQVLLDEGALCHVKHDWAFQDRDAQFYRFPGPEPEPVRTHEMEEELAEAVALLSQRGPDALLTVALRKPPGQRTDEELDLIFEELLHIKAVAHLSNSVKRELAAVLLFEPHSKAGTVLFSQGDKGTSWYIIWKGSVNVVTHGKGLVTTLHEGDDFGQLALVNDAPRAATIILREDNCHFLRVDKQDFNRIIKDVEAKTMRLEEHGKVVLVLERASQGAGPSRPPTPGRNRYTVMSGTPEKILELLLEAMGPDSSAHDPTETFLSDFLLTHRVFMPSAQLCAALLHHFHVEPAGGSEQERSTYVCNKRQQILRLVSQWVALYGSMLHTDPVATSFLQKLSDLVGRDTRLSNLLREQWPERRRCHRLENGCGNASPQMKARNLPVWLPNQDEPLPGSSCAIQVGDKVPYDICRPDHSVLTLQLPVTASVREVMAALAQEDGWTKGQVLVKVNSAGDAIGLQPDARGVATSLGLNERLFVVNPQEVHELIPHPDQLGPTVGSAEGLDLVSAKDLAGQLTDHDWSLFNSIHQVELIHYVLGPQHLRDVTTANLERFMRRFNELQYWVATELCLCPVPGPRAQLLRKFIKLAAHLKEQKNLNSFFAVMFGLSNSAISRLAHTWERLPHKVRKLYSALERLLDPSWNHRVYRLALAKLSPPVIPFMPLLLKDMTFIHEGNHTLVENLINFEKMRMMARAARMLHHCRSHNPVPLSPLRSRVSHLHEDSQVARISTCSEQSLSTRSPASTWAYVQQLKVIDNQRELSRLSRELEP
Chain of Rap guanine nucleotide exchange factor 4 (Homo sapiens) (Q8WZA2 whole entry, looked up): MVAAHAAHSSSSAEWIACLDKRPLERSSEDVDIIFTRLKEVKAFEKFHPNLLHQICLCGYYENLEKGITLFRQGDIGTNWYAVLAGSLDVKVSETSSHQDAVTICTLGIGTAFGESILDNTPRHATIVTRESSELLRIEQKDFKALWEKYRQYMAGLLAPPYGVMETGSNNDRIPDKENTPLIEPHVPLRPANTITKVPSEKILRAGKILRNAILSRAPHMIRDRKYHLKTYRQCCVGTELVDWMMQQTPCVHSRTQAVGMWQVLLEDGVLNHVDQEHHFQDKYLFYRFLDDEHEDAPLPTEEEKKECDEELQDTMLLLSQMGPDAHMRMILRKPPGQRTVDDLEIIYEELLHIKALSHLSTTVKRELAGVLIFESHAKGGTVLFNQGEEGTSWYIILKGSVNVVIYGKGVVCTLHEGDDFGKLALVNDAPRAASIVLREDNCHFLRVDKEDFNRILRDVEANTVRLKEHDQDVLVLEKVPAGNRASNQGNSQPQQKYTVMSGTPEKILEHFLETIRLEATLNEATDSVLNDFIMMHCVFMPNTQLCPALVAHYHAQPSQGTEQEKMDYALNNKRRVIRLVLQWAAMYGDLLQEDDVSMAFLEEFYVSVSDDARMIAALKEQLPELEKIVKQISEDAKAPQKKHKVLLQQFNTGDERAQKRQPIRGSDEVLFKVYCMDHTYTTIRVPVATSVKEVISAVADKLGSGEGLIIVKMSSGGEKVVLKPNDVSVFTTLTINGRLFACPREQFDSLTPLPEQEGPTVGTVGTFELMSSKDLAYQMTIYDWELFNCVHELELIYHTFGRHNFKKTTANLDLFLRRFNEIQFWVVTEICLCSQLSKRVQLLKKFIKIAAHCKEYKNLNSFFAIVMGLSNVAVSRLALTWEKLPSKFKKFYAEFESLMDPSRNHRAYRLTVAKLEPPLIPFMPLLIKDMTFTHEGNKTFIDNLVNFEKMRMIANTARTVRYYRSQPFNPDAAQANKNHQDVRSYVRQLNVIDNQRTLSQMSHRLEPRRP
Chain of Cytochrome P450 1A2 (Homo sapiens) (P05177 whole entry, looked up): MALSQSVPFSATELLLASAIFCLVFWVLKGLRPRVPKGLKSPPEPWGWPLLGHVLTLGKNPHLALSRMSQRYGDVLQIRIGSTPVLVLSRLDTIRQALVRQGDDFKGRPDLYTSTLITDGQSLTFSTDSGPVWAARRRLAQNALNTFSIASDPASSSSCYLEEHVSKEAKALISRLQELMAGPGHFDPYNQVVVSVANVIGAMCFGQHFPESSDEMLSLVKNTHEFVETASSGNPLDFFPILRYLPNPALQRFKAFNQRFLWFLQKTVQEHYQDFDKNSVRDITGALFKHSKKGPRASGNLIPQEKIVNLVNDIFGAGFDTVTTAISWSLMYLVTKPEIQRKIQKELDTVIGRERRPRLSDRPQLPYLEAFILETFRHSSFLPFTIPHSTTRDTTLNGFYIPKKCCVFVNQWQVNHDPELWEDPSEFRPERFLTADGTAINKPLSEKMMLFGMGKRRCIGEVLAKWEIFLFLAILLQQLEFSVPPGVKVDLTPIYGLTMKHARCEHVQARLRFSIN
Chain of Lysosomal acid glucosylceramidase (Homo sapiens) (P04062 whole entry, looked up): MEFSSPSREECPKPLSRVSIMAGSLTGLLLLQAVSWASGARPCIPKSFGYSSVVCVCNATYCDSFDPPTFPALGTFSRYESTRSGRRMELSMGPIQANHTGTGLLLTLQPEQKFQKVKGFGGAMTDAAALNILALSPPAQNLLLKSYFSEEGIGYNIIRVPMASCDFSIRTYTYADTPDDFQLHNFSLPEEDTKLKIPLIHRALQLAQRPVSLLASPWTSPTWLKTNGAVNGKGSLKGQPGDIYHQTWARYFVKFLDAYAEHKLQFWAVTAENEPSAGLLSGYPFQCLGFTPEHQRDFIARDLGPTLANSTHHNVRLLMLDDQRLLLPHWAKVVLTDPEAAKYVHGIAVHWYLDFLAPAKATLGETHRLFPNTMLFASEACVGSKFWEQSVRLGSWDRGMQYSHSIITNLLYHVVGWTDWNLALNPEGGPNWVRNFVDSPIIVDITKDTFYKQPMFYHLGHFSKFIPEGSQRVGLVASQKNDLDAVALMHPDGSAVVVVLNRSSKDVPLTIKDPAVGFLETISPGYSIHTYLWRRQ
Chain of Glucocorticoid receptor (Homo sapiens) (P04150 whole entry, looked up, the tested form may be a part): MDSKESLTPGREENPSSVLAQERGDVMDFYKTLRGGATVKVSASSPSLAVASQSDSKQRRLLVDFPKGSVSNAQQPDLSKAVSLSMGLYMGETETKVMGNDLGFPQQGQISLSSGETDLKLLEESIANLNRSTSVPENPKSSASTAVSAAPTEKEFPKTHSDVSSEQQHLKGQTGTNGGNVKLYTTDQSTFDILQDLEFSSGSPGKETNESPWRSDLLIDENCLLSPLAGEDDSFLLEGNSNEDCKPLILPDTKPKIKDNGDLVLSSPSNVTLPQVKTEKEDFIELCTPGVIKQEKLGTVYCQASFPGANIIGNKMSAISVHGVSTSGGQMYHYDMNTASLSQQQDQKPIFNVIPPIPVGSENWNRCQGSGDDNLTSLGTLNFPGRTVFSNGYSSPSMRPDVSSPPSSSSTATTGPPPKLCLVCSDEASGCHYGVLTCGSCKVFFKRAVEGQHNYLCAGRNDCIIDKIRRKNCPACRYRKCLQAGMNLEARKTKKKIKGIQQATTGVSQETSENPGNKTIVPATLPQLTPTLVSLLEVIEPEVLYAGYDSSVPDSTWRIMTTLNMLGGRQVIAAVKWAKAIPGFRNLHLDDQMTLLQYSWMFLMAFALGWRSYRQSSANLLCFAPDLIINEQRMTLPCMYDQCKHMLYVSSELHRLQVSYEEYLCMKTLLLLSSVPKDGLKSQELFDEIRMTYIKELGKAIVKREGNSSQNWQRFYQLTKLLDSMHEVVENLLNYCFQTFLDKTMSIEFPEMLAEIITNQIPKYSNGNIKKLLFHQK
Chain of Cytochrome P450 3A4 (Homo sapiens) (P08684 whole entry, looked up): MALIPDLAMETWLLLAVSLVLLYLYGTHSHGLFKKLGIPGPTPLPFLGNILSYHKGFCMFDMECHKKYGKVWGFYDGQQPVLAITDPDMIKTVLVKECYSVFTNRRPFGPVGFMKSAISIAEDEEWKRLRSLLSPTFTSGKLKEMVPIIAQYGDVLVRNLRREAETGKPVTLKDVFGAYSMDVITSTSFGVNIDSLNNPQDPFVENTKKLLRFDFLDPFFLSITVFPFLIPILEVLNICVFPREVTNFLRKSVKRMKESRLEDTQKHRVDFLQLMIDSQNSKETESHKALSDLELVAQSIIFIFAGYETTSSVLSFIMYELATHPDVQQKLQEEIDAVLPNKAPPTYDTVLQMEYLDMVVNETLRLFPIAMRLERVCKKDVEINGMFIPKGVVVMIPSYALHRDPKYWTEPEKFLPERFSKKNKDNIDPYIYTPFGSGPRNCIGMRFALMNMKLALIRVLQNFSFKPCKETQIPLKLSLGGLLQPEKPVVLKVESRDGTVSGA
Chain of 3',5'-cyclic-AMP phosphodiesterase 4B (Homo sapiens) (Q07343 whole entry, looked up): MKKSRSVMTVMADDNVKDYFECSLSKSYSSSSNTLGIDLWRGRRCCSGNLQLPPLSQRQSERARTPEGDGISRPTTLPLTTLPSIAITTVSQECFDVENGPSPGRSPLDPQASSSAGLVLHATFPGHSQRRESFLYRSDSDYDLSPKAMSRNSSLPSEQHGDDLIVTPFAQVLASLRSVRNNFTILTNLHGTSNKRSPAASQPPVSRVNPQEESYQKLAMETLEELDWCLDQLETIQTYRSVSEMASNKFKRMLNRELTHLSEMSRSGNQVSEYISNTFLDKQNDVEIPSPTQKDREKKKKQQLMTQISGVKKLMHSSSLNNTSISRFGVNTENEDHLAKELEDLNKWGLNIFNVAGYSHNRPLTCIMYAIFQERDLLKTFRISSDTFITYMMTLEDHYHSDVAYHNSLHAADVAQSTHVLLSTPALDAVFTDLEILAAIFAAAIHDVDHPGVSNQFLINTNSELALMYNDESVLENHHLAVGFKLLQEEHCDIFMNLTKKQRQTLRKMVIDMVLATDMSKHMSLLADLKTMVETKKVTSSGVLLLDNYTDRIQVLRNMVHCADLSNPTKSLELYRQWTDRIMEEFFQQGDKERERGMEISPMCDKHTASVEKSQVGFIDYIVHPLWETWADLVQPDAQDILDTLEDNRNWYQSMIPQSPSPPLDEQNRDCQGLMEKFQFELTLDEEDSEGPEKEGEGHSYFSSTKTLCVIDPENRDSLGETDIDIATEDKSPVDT

Turning to `O=c1c(-c2cc(F)cc(F)c2)nc2cncnc2n1Cc1ccccc1Cl`, the Potency is above 11.4 µM in [1], 5.01 µM (active) in test [3], above 9.22 µM in test [6] and above 46 µM in [7]. For the same compound, the activity change, negative = inhibition was 5.85% in [2] and -19.2% in test [4]. In addition, the activity, negative = inhibition in test [5] was -6.37%. Also, the Potency result in test [8], in test [9], in [10], in test [11], in [13] and in test [14] was “inactive” each time. Besides, the Potency entry in test [15] and in [16] was “inactive” in each case. The result in test [12] was inactive.

As to `COc1ccc(-c2nc3cnc(Nc4ccccc4)nc3n(CCC#N)c2=O)cc1`, the Potency is above 11.4 µM in [1], 0.501 µM (active) in test [3], above 46 µM in [7] and 70.6 µM (active) in [15]. Further, the activity change, negative = inhibition in test [2] is -3.18%. In addition, the activity, negative = inhibition in [5] is -4.64%. Also, the Potency entry in test [8], in test [13] and in test [16] was “inactive” in each case. Further, in test [12], the outcome was inactive.

On to `CN(C)c1ncc2nc(-c3cccs3)c(=O)n(C3CC3)c2n1`, for which the Potency in [1] is above 11.4 µM; in test [6], above 9.22 µM; in test [7], above 46 µM; in test [15] it was 19.9 µM (active). Further, the activity change, negative = inhibition was 6.37% in [2] and 19.8% in [4]. For the same compound, in [12], the result was inactive. Besides, the Potency result in [13] and in test [16] was “inactive” in each case.

Turning to `c1csc(CNc2ccnc(-c3ccc4c(c3)OCO4)n2)c1`, the Potency was 0.316 µM (active) in test [3], above 46 µM in test [6] and above 46 µM in test [7]. For the same compound, in test [4], the activity change, negative = inhibition is 11.2%. Further, in test [5], the activity, negative = inhibition is -12.2%. The Potency entry in [8], in test [10], in [11], in test [13] and in [16] was “inactive” each time. For the same compound, the result in test [12] was inactive.

As for `CN(C)c1ncc2nc(-c3cc(F)cc(F)c3)c(=O)n(Cc3cccs3)c2n1`, the Potency in [1] was above 11.4 µM; in [3], 1.58 µM (active); in test [6] it was above 9.22 µM; in test [7], above 46 µM. Besides, the activity change, negative = inhibition in test [4] was 110% [activator] (active). In addition, the activity, negative = inhibition in test [5] is 190% [activator] (active). Moreover, the Potency entry in test [9], in test [10], in [13], in [14], in test [15] and in test [16] was “inactive” each time. Besides, in [12], the outcome was inactive.

As to `O=c1c(-c2ccc(Cl)cc2)nc2cncnc2n1Cc1ccccc1Cl`, the Potency in test [1] is above 11.4 µM; in test [3], 1.26 µM (active); in [6] it was above 9.22 µM; in [7] it was above 46 µM. Besides, the activity change, negative = inhibition in test [2] is 8.01%. Besides, in [5], the activity, negative = inhibition was 13%. Moreover, the Potency result in test [8], in test [9], in test [10], in test [13], in test [14] and in test [15] was “inactive” each time. Further, the Potency result in test [16] is “inactive”. Besides, the outcome in test [12] was inactive.

`O=c1c(-c2ccc(F)cc2)nc2cnc(Nc3ccccc3)nc2n1Cc1cccs1`: the Potency in test [1] was above 11.4 µM; in test [3], 2 µM (active); in [6], above 9.22 µM; in test [7], above 46 µM. The activity change, negative = inhibition in [2] was -11.9%. In addition, the Potency entry in test [8], in test [9], in [13] and in [16] was “inactive” throughout. Further, the result in [12] was inactive.

The record behind these values is PubChem BioAssay (NCATS).
